{"source": "PubChem BioAssay (NCATS)"}
{"assay": "qHTS profiling of the MIPE4 collection as inhibitors of Plasmodium falciparum (DD2) proliferation (Rep 2) (AID 743346)", "settings": "P. falciparum Dd2 in erythrocytes, SYBR Green DNA, 72 h; at 28.5 µM unless noted", "method_in_brief": "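Erythrocytes infected with P. falciparum (0.3% parasitemia, 2.5% hematocrit) incubated with compounds 72 h at 37 C, 5% CO2. Lysis with saponin/Triton buffer containing SYBR Green I, overnight at room temperature in the dark; DNA fluorescence (485/535 nm) normalised to 0.29 uM artemisinin and DMSO.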"}
{"molecule": "N=C(N)c1ccc2cc(OC(=O)c3ccc(N=C(N)N)cc3)ccc2c1", "parasite growth, % of control (lower = inhibition)": "14%"}
{"molecule": "CNC[C@H](O)c1ccc(O)c(O)c1", "parasite growth, % of control (lower = inhibition)": "51.2% [at 57.5 µM]"}
{"molecule": "O=C(NOCC1CC1)c1ccc(F)c(F)c1Nc1ccc(I)cc1Cl", "parasite growth, % of control (lower = inhibition)": "56.1%"}
{"molecule": "CCC[C@@H]1C[C@@H](C(=O)N[C@@H]([C@H]2O[C@H](SC)[C@H](O)[C@@H](O)[C@H]2O)[C@@H](C)O)N(C)C1", "parasite growth, % of control (lower = inhibition)": "67.1%"}
{"molecule": "CN(C)C(=O)COC(=O)Cc1ccc(OC(=O)c2ccc(N=C(N)N)cc2)cc1", "parasite growth, % of control (lower = inhibition)": "43%"}
{"molecule": "CC1(C)NC(=O)N(c2ccc([N+](=O)[O-])c(C(F)(F)F)c2)C1=O", "parasite growth, % of control (lower = inhibition)": "86.1%"}
{"molecule": "Cc1cc(C2CCCCC2)n(O)c(=O)c1", "parasite growth, % of control (lower = inhibition)": "17.5%"}
{"molecule": "NC(=NCc1ccccc1)NC(=O)c1nc(Cl)c(N)nc1N", "parasite growth, % of control (lower = inhibition)": "83.5%"}
{"molecule": "Cn1c(NCCN(CCO)CCCc2ccc([N+](=O)[O-])cc2)cc(=O)n(C)c1=O", "parasite growth, % of control (lower = inhibition)": "7.33%"}
{"molecule": "COc1cc2nc(N3CCN(C(=O)C4CCCO4)CC3)nc(N)c2cc1OC", "note": "(configuration not stated)", "parasite growth, % of control (lower = inhibition)": "46.2%"}
{"molecule": "O=c1c(O)c(-c2ccc(O)cc2O)oc2cc(O)cc(O)c12", "parasite growth, % of control (lower = inhibition)": "111%"}
{"molecule": "O=C(CCc1ccc(O)cc1)c1c(O)cc(O)cc1O", "parasite growth, % of control (lower = inhibition)": "7.72%"}
{"molecule": "CC(=O)O[C@H]1C(=O)[C@@]2(C)C([C@H](OC(=O)c3ccccc3)[C@]3(O)C[C@H](OC(=O)[C@H](O)[C@@H](NC(=O)c4ccccc4)c4ccccc4)C(C)=C1C3(C)C)[C@]1(OC(C)=O)CO[C@@H]1C[C@@H]2O", "note": "(some centres not stated)", "parasite growth, % of control (lower = inhibition)": "11.8%"}
{"molecule": "NCCCCNCCCN", "parasite growth, % of control (lower = inhibition)": "90.4%"}
{"molecule": "CCCc1cc(=O)[nH]c(=S)[nH]1", "parasite growth, % of control (lower = inhibition)": "78.2%"}
{"molecule": "Cc1cccc(CN2CCN(C(c3ccccc3)c3ccc(Cl)cc3)CC2)c1", "note": "(configuration not stated)", "parasite growth, % of control (lower = inhibition)": "22.6%"}
{"molecule": "N[C@@H](Cc1cc(I)c(Oc2cc(I)c(O)c(I)c2)c(I)c1)C(=O)O", "parasite growth, % of control (lower = inhibition)": "91.7%"}
{"molecule": "COC(=O)N[C@H](C(=O)N[C@@H](Cc1ccccc1)[C@@H](O)CN(Cc1ccc(-c2ccccn2)cc1)NC(=O)[C@@H](NC(=O)OC)C(C)(C)C)C(C)(C)C", "parasite growth, % of control (lower = inhibition)": "34.6%"}
{"molecule": "Cc1ccc(S(=O)(=O)NC(=O)NN2CC3CCCC3C2)cc1", "note": "(configuration not stated)", "parasite growth, % of control (lower = inhibition)": "16.9%"}
{"molecule": "CN(c1nccc(=O)[nH]1)C1CCN(c2nc3ccccc3n2Cc2ccc(F)cc2)CC1", "parasite growth, % of control (lower = inhibition)": "23.1%"}
{"molecule": "Cc1cc2cc3c(C)cc(=O)oc3c(C)c2o1", "parasite growth, % of control (lower = inhibition)": "91.1%"}
{"molecule": "CN(C)CCCC1(c2ccc(F)cc2)OCc2cc(C#N)ccc21", "note": "(configuration not stated)", "parasite growth, % of control (lower = inhibition)": "45.5%"}
{"molecule": "Nc1ncn([C@H]2C[C@H](O)[C@@H](CO)O2)c(=O)n1", "parasite growth, % of control (lower = inhibition)": "91.2%"}
{"molecule": "COC(=O)C1=C(C)NC(C)=C(C(=O)OC(C)C)C1c1cccc2nonc12", "note": "(configuration not stated)", "parasite growth, % of control (lower = inhibition)": "120%"}
{"molecule": "CCCCCCCCOc1ccccc1C(=O)Nc1ccc(C(=O)OCC[N+](C)(CC)CC)cc1", "parasite growth, % of control (lower = inhibition)": "26.3%"}
{"molecule": "CS(=O)(=O)OCCCCOS(C)(=O)=O", "parasite growth, % of control (lower = inhibition)": "79.3%"}
{"molecule": "Nc1ccc(S(N)(=O)=O)cc1", "parasite growth, % of control (lower = inhibition)": "95.9%"}
{"molecule": "O=C1NC(=O)C(c2ccccc2[N+](=O)[O-])=C1Nc1ccc(O)c(Cl)c1", "parasite growth, % of control (lower = inhibition)": "106%"}
{"molecule": "COC(=O)C1=C(C)NC(C)=C(C(=O)OCCCN2CCC(c3ccccc3)(c3ccccc3)CC2)C1c1cccc([N+](=O)[O-])c1", "note": "(configuration not stated)", "parasite growth, % of control (lower = inhibition)": "86.6%"}
{"molecule": "OC(CN1CCN(c2cccc(Cl)c2)CC1)C(c1ccccc1)c1ccccc1", "note": "(configuration not stated)", "parasite growth, % of control (lower = inhibition)": "66%"}
{"molecule": "COc1cc2c(N3CCN(C(=O)Nc4ccc(OC(C)C)cc4)CC3)ncnc2cc1OCCCN1CCCCC1", "parasite growth, % of control (lower = inhibition)": "12%"}
{"molecule": "CC(=O)NC[C@H]1CN(c2ccc(N3CCOCC3)c(F)c2)C(=O)O1", "parasite growth, % of control (lower = inhibition)": "51.6%"}
